The entries come from a sample that favours hits as a whole.
ST2 inh = blocks human ST2 binding to IL-33. inhibition, % for hits at 17 µM. AlphaLISA ST2-Fc/biotin-IL-33 interaction, 1 h. hit rate 2.3% among 78,000; in the data active = inhibition above about 30%
Target sequence (Q01638 whole entry, looked up): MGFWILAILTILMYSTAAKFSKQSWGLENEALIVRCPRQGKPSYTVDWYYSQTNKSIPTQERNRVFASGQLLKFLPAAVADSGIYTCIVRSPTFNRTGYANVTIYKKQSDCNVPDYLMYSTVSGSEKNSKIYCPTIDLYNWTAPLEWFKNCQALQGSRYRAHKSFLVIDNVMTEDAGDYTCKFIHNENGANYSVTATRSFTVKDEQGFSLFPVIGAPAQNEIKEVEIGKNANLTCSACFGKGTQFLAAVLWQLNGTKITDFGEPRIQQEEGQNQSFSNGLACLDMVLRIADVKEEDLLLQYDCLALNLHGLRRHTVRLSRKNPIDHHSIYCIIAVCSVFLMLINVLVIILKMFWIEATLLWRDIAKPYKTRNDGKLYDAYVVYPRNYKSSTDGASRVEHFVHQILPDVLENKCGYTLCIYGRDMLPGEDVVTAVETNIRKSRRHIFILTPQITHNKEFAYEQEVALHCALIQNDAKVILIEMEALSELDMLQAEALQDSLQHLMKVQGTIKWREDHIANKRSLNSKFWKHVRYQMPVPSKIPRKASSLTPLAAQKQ
Each line names hits and unclear results; the compound was inactive in the other large screens; ! = a repeat was not active.

COc1ccc(Br)cc1CC(=O)O	none
Cc1[nH]c2ccccc2c1SCCNC(=O)/C=C/c1ccccc1	none
O=C(Nc1ccc(N2CCOCC2)cc1)c1cccc([N+](=O)[O-])c1	ST2 inh 30%
CNC(=O)C(C)N(C)Cc1nc2ccccc2n1CC(C)C (stereo not drawn)	none
O=c1oc(-c2ccccc2Cl)nc2sc3c(c12)CCC3	ST2 inh 45%
O=C(CN1C(=O)S/C(=C\c2ccccc2)C1=O)Nc1nccs1	none
CC(C)c1cc(C2CCN(Cc3ccc(O)c(Cl)c3)CC2)[nH]n1	none
CC1CCN(c2nc3c(c(=O)n(C)c(=O)n3C)n2Cc2c(F)cccc2Cl)CC1	none
Cc1cc(C(F)(F)F)nc(CCNC(=O)CC2COCCN2)n1 (stereo not drawn)	none
COc1ccc2oc(=O)c(C(=O)Nc3cccc(C(F)(F)F)c3)cc2c1	none
COc1ccc(C=Nc2ccc(O)cc2)c(OC)c1	ST2 inh 32%
COc1cc(/C(C#N)=C/c2ccccc2F)c([N+](=O)[O-])cc1OC	none
Cc1ccc(N=Cc2nc(-c3ccccc3)oc2O)cc1Cl	none
CC1=CC(C)(C)N(C(=O)CN2C(=O)c3cccc([N+](=O)[O-])c3C2=O)c2ccccc21	ST2 inh 32%
COCC1(C(=O)N2CCOC(c3ccc(F)cc3)C2)CCC1 (stereo not drawn)	none
CCOC(=O)C[C@@H]1C[C@@H](C(C)C)[C@H](CNC(=O)c2ccccc2)C=C1C	none
COc1cccc(/C=C2\N=C(SC)SC2=O)c1OCc1ccccc1	ST2 inh 40%
O=C(C1CC1)N1CCc2cc(S(=O)(=O)N3CCN(c4ncccn4)CC3)ccc21	none
CC(=O)N1N=C(c2ccccc2)CC1c1ccc(Br)cc1 (stereo not drawn)	none
Cc1ccc2cc(C3(O)CCN(C(=O)COc4cccnc4)CC3)ccc2n1	none
Cc1cc(Cl)ccc1S(=O)(=O)n1nnc2ccccc21	none
COc1ccccc1C(=O)Nc1ccc(-c2nc3cc(C)ccc3o2)cc1	none
COc1ccc(CCNc2oc(COc3cccc(C)c3)nc2C#N)cc1	ST2 inh 30.0%
Oc1oc(-c2ccc(Br)cc2)nc1C=Nc1ccccn1	none
CCSCCOC(=O)C1=C(C)NC2=C(C(=O)CCC2)C1c1cccc(Br)c1 (stereo not drawn)	none
COc1cccc(NC(=O)NC[C@H]2O[C@@H](CO)[C@@H](O)[C@H]2N2CCC(C)CC2)c1	none
C=CCNC(=O)C[C@@H]1CCN(C(=O)Nc2ccccc2)C[C@@H]1CC	none
Nc1nc(-c2ccccc2)c(Br)c(=O)[nH]1	none
COc1ccc(OC)c(-c2ncnn2-c2sc3c(c2C#N)CCCCC3)c1	ST2 inh 34%
Cc1cc(C(=O)N(C)Cc2nc3ccccc3n2C)cc(S(N)(=O)=O)c1C	none
Cc1ccccc1NC(=O)CCC(=O)Nc1ccccc1C	none
COC(=O)CN1C(=O)C(OC(C)=O)S(=O)c2ccccc21 (stereo not drawn)	none
Oc1oc(-c2ccc(Cl)cc2)nc1C=Nc1cccc(F)c1	ST2 inh 31%
O=C(Nc1ccc(-c2cccc(F)c2)cc1)C1CCCN1Cc1ncc[nH]1 (stereo not drawn)	none
O=C(CSc1ncn[nH]1)Nc1cc(C(F)(F)F)ccc1Cl	none
Oc1oc(-c2ccc(Br)cc2)nc1C=Nc1cc(Cl)ccc1Cl	none
Cc1ccc(Nc2cc(C)nc(Nc3ccc(NC(=O)c4ccccc4C)cc3)n2)cc1	none
O=C(c1ccccc1)c1ccc(N2CCN(C(=O)c3cccc(F)c3)CC2)c(F)c1	none
CC(C)c1cc(C(=O)N(C)CCC2CCCCO2)n(C)n1 (stereo not drawn)	none
CCCCNC(=O)c1c(C)cc(Cl)nc1Cl	none
Cc1cc(/C=C2/C(=O)NC(=O)N(c3ccccc3)C2=O)c(C)n1-c1ccc([N+](=O)[O-])cc1	none
Cc1cccn2c(CC(=O)NCCN(C)S(C)(=O)=O)cnc12	none
O=C(c1cc2ncc(Br)cn2n1)N1CCOCC1	ST2 inh 38.0%
CCOCCOC(=O)C1=C(C)NC2=C(C(=O)C(C(=O)OC)C(C)C2)C1c1ccc(C)cc1 (stereo not drawn)	none
COc1ccc(-c2nc3s/c(=C\c4cc(C)c(O)c(C)c4)c(=O)n3n2)cc1	ST2 inh 36%
COc1ccc2oc(=Nc3ccc(C(C)=O)cc3)c(C(N)=O)cc2c1	ST2 inh 40%
O=C1c2ccc([N+](=O)[O-])cc2C(=O)N1CNc1ccc(I)cc1	none
NC(=O)c1ccccc1NC(=O)CCC1CCCCC1	none
O=C(Nc1cccnc1)c1noc2c1CCc1ccccc1-2	none
COc1ccccc1/C=C/C1=NC(=C\c2ccc([N+](=O)[O-])cc2)/C(=O)O1	none
Cc1cc(C)c(N2CCC(=O)N2)c(C)c1	ST2 inh 33%
O=c1oc(-c2cccs2)nc2sc3c(c12)CCC3	none
CCNC(=O)c1cccc(-c2ccnc3c2ccn3C)c1	none
Cc1ccccc1-c1cccc(C(=O)NCC2CC(=O)N(C3CC3)C2)c1 (stereo not drawn)	none
O=C(Nc1cnn(Cc2ccc(Cl)cc2Cl)c1)c1cc(C2CC2)on1	none
CCOC(=O)C[C@@H]1C[C@@H](C(C)C)[C@H](CNC(=O)c2ccccn2)C=C1C	none
O=C(O)c1ccc(S(=O)(=O)N2CCCC2)cc1	ST2 inh 35%
COc1ncccc1-c1nc2ccccc2n1CCO	none
COc1ccccc1/C=C/C1=NC(=C\c2ccc(Cl)c(Cl)c2)/C(=O)O1	none
CC(=O)Nc1ccccc1NC(=O)CCC1CCCCC1	none
Cc1c(C(=O)O)sc2ncnc(N3CCN(c4ccccc4F)CC3)c12	none
Cc1cc(S(=O)(=O)N2CCN(S(=O)(=O)c3ccc(Cl)c(C)c3)CC2)ccc1Cl	none
CCOc1ccccc1NC(=O)c1ccccc1C	none
COc1ccc2nc(SCc3ccc(C)cc3)[nH]c2c1	none
COc1cc(NC(=O)NC[C@H]2O[C@@H](CO)[C@@H](O)[C@H]2N2CCN(C)CC2)cc(OC)c1	none
COc1ccc(C2C(C(=O)Nc3ccc(F)c(Cl)c3)CC(=O)N2c2ccc(OC)cc2)cc1 (stereo not drawn)	none
O=C(Nc1ccc(I)cc1Cl)c1ccc(-c2ccccc2[N+](=O)[O-])o1	none
COc1cc(C=O)ccc1OCCCOc1ccc([N+](=O)[O-])cc1	none
CC(C)c1ccc(C2NC(=O)NC3=C2C(=O)CC(C)(C)C3)cc1 (stereo not drawn)	none
Cc1nc2c(c(N(C)Cc3cccc4cnccc34)n1)CNC2	none
O=c1c(Oc2ccc(F)cc2)coc2c(O)c(O)ccc12	ST2 inh 41%
COc1ccccc1-c1cccc(C(=O)NCCN2CCOC2=O)c1	ST2 inh 31%
CCOC(=O)N1CCN(Cc2ccc(Cl)c(Cl)c2)CC1	none
Cc1ccc2nc(-c3ccco3)c(Nc3ccccc3)n2c1	none
CCC(C)c1ccccc1OCCCCN1CCCC1 (stereo not drawn)	none
Cc1nc(CN2CCN(C(=O)Cn3nnnc3CN3CCCC3)CC2)cs1	none
CC1(C)Cc2ccccc2C(CC2=NC(C)(C)Cc3ccccc32)=N1	none
CCN(CC)c1ccc(NC(=O)c2ccccc2Br)c(C)c1	none
COc1ccc(N2CCN(Cc3ccc4nonc4c3)C(C)C2)cc1 (stereo not drawn)	ST2 inh 31.0%
COc1ccc(-n2cc(CNCCc3cnn(C)c3)c(-c3ccccc3Cl)n2)cc1	none
CC(=O)N1/C(=C/c2ccc([N+](=O)[O-])cc2)C(=O)c2ccccc21	ST2 inh 51%
COc1cccc(C(=O)Nc2ccc(Nc3nc(C)cc(Nc4ccccc4)n3)cc2)c1	none
Cc1cccc2oc(-c3cccc(N=Cc4cccc([N+](=O)[O-])c4O)c3)nc12	none
O=C1CCc2cc(S(=O)(=O)N3CCN(C4CCCCC4)CC3)ccc2N1	none
CN(C)c1ccc(CN2CCc3c([nH]c4ccccc34)C2)cc1	ST2 inh 32%

Screening results deposited in PubChem BioAssay by Paczesny and Yang Labs, IUPUI and University of Michigan.
